# Sampled rows, rich in hits. Any-hit rate of the full collection: about 1.1%.
# Mtb BioA inh: M. tuberculosis BioA enzyme inhibitors, primary screen, biochemical, plate reader, single point, HTS; actives 0.096% (n = 360,000); purified M. tuberculosis BioA enzyme; inhibition, % at 9.99 µM; 7,8-diaminopelargonic acid synthase BioA (Mycobacterium tuberculosis); in the data active = inhibition above about 40%; inconclusive = no clear call, values can overlap the other calls
# PrP UTR inh: inhibition of PrP 5' UTR reporter expression | cell-based PrP 5' UTR mRNA reporter, plate reader | inhibition, % (concentration not given with the values) | actives 0.35% (n = 340,000) | AID 488862, 2010; in the data active = inhibition above about 52%; also: 0 = median of the neutral control wells
# Yp Topo-I inh: Yersinia pestis topoisomerase I inhibitors, primary screen, biochemical, cleavage product accumulation, plate reader, single point. activity, % at 10 µM. Y. pestis Topo-I cleavage product accumulation. DNA topoisomerase I (Yersinia pestis CO92). actives 0.064% (n = 360,000); in the data active = activity above about 50%, passing the limit was not always enough; inconclusive = no clear call, values can overlap the other calls
# PfHsp40 yeast: rescue of yeast from PfHsp40 toxicity, primary screen, S. cerevisiae, ATP luminescence | S. cerevisiae expressing PfHsp40, growth rescue | growth rescue, % at 12.5 µM | actives 0.68% (n = 340,000) | AID 504582, 2011; in the data active = growth rescue above about 28%, passing the limit was not always enough; inconclusive = no clear call, values can overlap the other calls;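 also: yeast W303a lacking pdr1 and pdr3 grown in galactose medium; growth measured after three days at 30 °C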
# FadD28 FP inh: inhibitors of FadD28 bisubstrate probe binding, primary screen, biochemical, fluorescence polarization, single point; actives 0.22% (n = 360,000); inhibition, % at 12.5 µM; AID 588549, 2011; Mycobacterium tuberculosis FadD28 fatty-acid-AMP ligase; in the data active = inhibition above about 8.5%, passing the limit was not always enough; inconclusive = no clear call, values can overlap the other calls
# * marks the source's active call; other numbers are inactive results; u = inconclusive; x = no result shown.
SMILES,Mtb BioA inh,PrP UTR inh,Yp Topo-I inh,PfHsp40 yeast,FadD28 FP inh
COc1ccc(/C=C2/Sc3ccc(C(=O)N4CCc5ccccc5C4)cc3NC2=O)cc1,x,-19,39,48*,1
O=C1NN(c2ccc(Cl)c(Cl)c2)C(=O)/C1=C/c1ccc(-c2ccccc2C(=O)O)o1,-4,-4,-7,0,13*
CC(/C=N/n1c(COc2ccccc2)n[nH]c1=S)=C\c1ccccc1,6,-9,5,67*,-5
O=c1c2ccc(F)cc2sn1-c1ccccc1,-1,x,-8,x,-3
O=C(Nc1ccccc1)c1ccc(Br)c(S(=O)(=O)Nc2ccccn2)c1,0,-16,-3,48*,0
Cc1ccc(Nc2nc(N)nc(-c3oc4ccccc4c3C)n2)cc1,x,70*,15,3,-4
CCC(C)Sc1cccc(-c2nc3cnccn3c2NC2CCCCC2)c1 (configuration not stated),0,-16,19,40*,-5
COC(=O)c1ccccc1-c1c2ccc(=N)cc-2oc2cc(N)ccc12,-213,-6,-14,-1,129*
Cn1cc(C(=O)OCC(=O)NC2(C#N)CCCCC2)c2ccccc21,0,-23,-3,1,-2
CCn1c(-c2cc(-c3ccc(C)cc3)nc3ccccc23)n[nH]c1=S,3,-1,10,39*,-4
Cc1ccc(S(=O)(=O)N(C)c2c(C)ccc(S(=O)(=O)N3CCN(C)CC3)c2C)cc1,0,-3,-1,49*,0
Cc1nc(N2CCN(C(=O)c3ccco3)CC2)c2c3c(sc2n1)CC(C)CC3 (configuration not stated),x,-25,29,192*,-2
COCC#Cc1cnc2c(c1)C(=O)N([C@H](C)CO)C[C@H](C)[C@@H](CN(C)C(=O)CCN1CCCCC1)O2,1,x,x,x,x
O=C(O)C[C@H]1C=C[C@@H](NC(=O)Nc2ccccc2)[C@H](CO)O1,-2,x,x,x,x
COc1ccccc1-c1cn(CC[C@H]2CC[C@H](NC(=O)CCN3CCCCC3)[C@@H](CO)O2)nn1,4,x,x,x,x
COc1ccc([N+](=O)[O-])cc1NC(=O)C(C)OC(=O)c1ccccc1C(=O)c1ccc(Cl)cc1 (configuration not stated),x,-8,18,72*,-4
CCNC(=O)C[C@H]1CC[C@H]2[C@H](COc3ccc(NC(=O)Nc4ccccc4F)cc3C(=O)N2C)O1,-2,x,x,x,x
O=C(/C=C/c1ccco1)Nc1ccccn1,-1,-20,2,-1,0
O=C1NN(c2ccc(Br)cc2)C(=O)/C1=C\c1ccc(O)cc1O,3,-18,-13,1,16*
O=C1c2ccccc2-n2c1nc1ccccc1c2=O,-1,-46,2,58*,1
CC(=O)NC(CC(=O)NNC(=O)c1cc2ccccc2cc1O)c1ccccc1 (configuration not stated),-1,-10,4,78*,-3
O=C(Nc1ccc(Cl)cc1)N1C[C@@H]2[C@H](c3ccccc31)[C@@H](CO)N2CC1CCCC1,-3,x,x,x,x
C/C(=N\NC(=S)NCCc1ccccc1)c1ccc(Cl)cc1,-2,-22,40,0,-2
O=C(N/N=C/c1cn(Cc2ccccc2)c2ccccc12)c1cccnc1,x,24,12,0,-2
COc1cccc(C#Cc2cnc3c(c2)C(=O)N([C@H](C)CO)C[C@H](C)[C@H](CN(C)C)O3)c1,11,x,x,x,x
SMILES,Mtb BioA inh,PrP UTR inh,Yp Topo-I inh,PfHsp40 yeast,FadD28 FP inh
N#Cc1c([N+](=O)[O-])cc([N+](=O)[O-])cc1S(=O)(=O)Cc1ccccc1,0,-30,-10,17,-18
O=C(NCc1ccc(F)cc1)C(Cc1ccccc1)NS(=O)(=O)c1cccs1 (configuration not stated),-1,-2,6,1,25*
CCOC(=O)c1cnc(-n2nc(C)cc2C)nc1NC1CCCC1,1,-5,16,163*,-3
O=C(c1cc2ccccc2o1)N1CCN(S(=O)(=O)/C=C/c2ccccc2)CC1,4,-20,37,3,-2
Cc1[nH]nc(C(=O)NN=Cc2ccccc2Cl)c1N=NN(C)C,x,-30,2,41*,-4
COc1ccc(S(=O)(=O)Nc2ccc3c(c2)C(=O)N([C@@H](C)CO)C[C@H](C)[C@H](CN(C)C(=O)Nc2ccc4c(c2)OCO4)O3)cc1,2,x,x,x,x
COc1cccc(/C=N/Nc2ncnc3scc(-c4ccccc4)c23)c1O,x,50,67*,422*,0
CN(C)C(=O)C[C@@H]1CC[C@@H](NC(=O)C2CCOCC2)[C@H](CO)O1,-4,x,x,x,x
COc1ccc(NC(=O)Nc2ccc3c(c2)C(=O)N([C@@H](C)CO)C[C@H](C)[C@@H](CN(C)Cc2ccc(C(F)(F)F)cc2)O3)cc1,-1,x,x,x,x
CCNC(=O)C[C@H]1CC[C@@H]2[C@H](COC[C@@H](O)CN2C(=O)C2CCCC2)O1,3,x,x,x,x
O=C(CSc1ccc(Cl)cc1)N1CCN(c2c(Cl)cccc2[N+](=O)[O-])CC1,-2,-15,u,66*,1
Oc1ccc(/C=N/N(Cc2ccccc2)c2ccccc2)c(O)c1O,x,-28,-18,42*,16*
O=C(CN1CCCc2ccccc21)N/N=C/c1c(O)ccc2ccccc12,x,-14,-14,179*,-4
CO[C@@H]1CN(C)C(=O)c2ccc(NC(=O)C3CC3)cc2OC[C@@H](C)N(Cc2ccncc2)C[C@H]1C,0,x,x,x,x
O=C(Nc1nnc(S(=O)(=O)Cc2ccc(F)cc2)s1)c1ccccc1F,-1,-12,-5,45*,-1
COc1ccc(S(=O)(=O)N2CCCC2CNC(=O)C(=O)Nc2ccc(C)cc2)cc1 (configuration not stated),0,4,8,0,-5
Cc1ccc(S(=O)(=O)N[C@@H]2C=C[C@@H](CC(=O)NC3CCCCC3)O[C@H]2CO)cc1,-1,x,x,x,x
O=C1CCCC/C1=C\Nc1ccc(C(=O)O)c(O)c1,x,-4,-1,0,31*
COc1ccc(C2CC(=O)Oc3cc(C)cc(C)c32)cc1 (configuration not stated),1,-17,17,3,-2
CC(/C=C1\SC(=S)N(NS(=O)(=O)c2ccc(C)cc2)C1=O)=C\c1ccccc1,-2,-10,15,u,11*
CN1CCN(C(=O)c2cc(COc3c(F)cccc3F)on2)CC1c1ccccc1 (configuration not stated),-3,-16,10,80*,-1
C[C@@H]1CN([C@H](C)CO)C(=O)c2cc(/C=C/c3ccccc3)cnc2O[C@@H]1CN(C)S(C)(=O)=O,3,x,x,x,x
O=C1C=CC(=O)N1c1ccc2ccccc2c1,0,-13,22,766*,-1
CC(C)(C)c1ccc(-n2nc(C(N)=O)c(O)cc2=O)cc1,-1,-12,7,-1,-2

# Assay outcomes as filed in PubChem BioAssay.
